PNC inhibitor = High Content Assay for Compounds that inhibit the Assembly of the Perinucleolar Compartment; PC3M PTB-GFP, PNC prevalence imaging, 16 h; hits give low values; activity change (PNC), negative = inhibition, % at 10 µM; actives 3.1% (n = 140,000); AID 2417, 2010;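 active = readout at or below -70, meaning at least 70% loss of cells showing the perinucleolar compartment, a nuclear body marking cancer cells; inconclusive = readout between -30 and a set limit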
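PC3M cells stably expressing PTB-GFP, 750–1000 cells/well, treated 16 h at 37 °C with compound (23 nl of library stock), in duplicate. After paraformaldehyde fixation and Hoechst stain, imaged at 20x; PNC prevalence scored by image analysis.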
HPGD block = qHTS Assay for Inhibitors of HPGD (15-Hydroxyprostaglandin Dehydrogenase). 15-hydroxyprostaglandin dehydrogenase [NAD(+)] (Homo sapiens), P15428. purified HPGD, NADH fluorescence kinetic, PGE2 substrate. Potency, µM, hits mostly inhibitors. actives 4.3% (n = 150,000)
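20 nM HPGD preincubated 15 min at room temperature with compound in 50 mM Tris-HCl pH 8, 0.01% Tween 20. Started with 1 mM NAD+ and 30 uM prostaglandin E2; NADH fluorescence (360/450 nm) read 5 times over 30-s intervals, last minus first.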
ALDH1A1 block = qHTS Assay for Inhibitors of Aldehyde Dehydrogenase 1 (ALDH1A1). actives 7.3% (n = 220,000). Aldehyde dehydrogenase 1A1 (Homo sapiens), P00352. AID 1030, 2008. Potency, µM (titrated, usually from 75.3 µM), usual class: inhibitors. Purified ALDH1A1, NADH fluorescence, propionaldehyde substrate
Target sequence (P00352 whole entry, looked up): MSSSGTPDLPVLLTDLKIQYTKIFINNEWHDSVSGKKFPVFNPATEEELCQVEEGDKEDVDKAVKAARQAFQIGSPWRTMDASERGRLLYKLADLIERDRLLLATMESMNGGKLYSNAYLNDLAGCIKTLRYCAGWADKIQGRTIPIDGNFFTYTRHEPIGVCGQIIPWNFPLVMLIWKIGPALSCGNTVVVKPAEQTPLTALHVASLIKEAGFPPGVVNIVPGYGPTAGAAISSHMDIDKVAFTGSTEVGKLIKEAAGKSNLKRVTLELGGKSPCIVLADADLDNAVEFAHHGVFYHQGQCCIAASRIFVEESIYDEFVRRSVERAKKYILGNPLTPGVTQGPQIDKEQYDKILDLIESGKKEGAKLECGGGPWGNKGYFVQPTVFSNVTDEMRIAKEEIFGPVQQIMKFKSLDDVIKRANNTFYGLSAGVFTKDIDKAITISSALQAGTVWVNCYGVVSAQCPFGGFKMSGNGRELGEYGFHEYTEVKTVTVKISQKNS
Of the large screens only hits and unclear results are named; the others gave an inactive call. Shown are actives, neighbours in structure and some others; about 11% of the full set was active somewhere. Unless noted, calls follow the shape of the dose curve; as a rule, active = well fitted inhibition curve with a large enough effect (not every such curve was filed as active); inconclusive = small, poorly fitted or top-dose-only effect, or another doubt; inactive = no such curve, though single readings can be large or run the other way.

CCOc1ccccc1OCC(=O)NCCc1ccc(S(N)(=O)=O)cc1	none (no result: PNC inhibitor, HPGD block)
O=C(CCCSc1nc(-c2ccco2)cc(C(F)(F)F)n1)Nc1ccc2c(c1)OCO2	HPGD block 20µM, ALDH1A1 block 16µM
Cc1ccc2c(c1)N(CCC(=O)NCc1ccccn1)C(=O)CO2	ALDH1A1 block 22µM
NC(=O)C[C@@H]1N[C@]2(C(=O)Nc3ccccc32)[C@@H]2C(=O)N(C3CCCCC3)C(=O)[C@H]12	none
COC(=O)c1cn(C(=O)c2ccc(Br)o2)c2ccccc12	PNC inhibitor inconclusive, ALDH1A1 block 32µM
COC(=O)CN1C(=O)C(C)(C)Oc2ccc(C(=O)NC3CC3)cc21	none
COc1ccc(-c2csc(NC(=O)CN3C(=O)CCC3=O)n2)c(OC)c1	PNC inhibitor inconclusive
COC(=O)c1sccc1NC(=O)c1sccc1C	PNC inhibitor -100, HPGD block inconclusive
O=C(NC(=S)Nc1cccc2cnccc12)c1ccccc1	none (no result: PNC inhibitor, HPGD block)
CCn1c(SCc2ccc(Cl)cc2Cl)nc2nc3c(cc2c1=O)CCCC3	none
O=C(OC(C(=O)NC1CCCC1)c1cccnc1)C1=Cc2ccccc2OC1 (stereo unspecified)	ALDH1A1 block inconclusive
Cc1cc(C)n(CC(O)Cn2ccc3ccccc32)n1 (stereo unspecified)	HPGD block inconclusive
CCCc1[nH]nc2c1C(/C(C)=C/c1ccccc1)C(C#N)=C(N)O2 (stereo unspecified)	PNC inhibitor inconclusive, ALDH1A1 block 14µM
CC(=O)Nc1ccc(S(=O)(=O)NC2(C(F)(F)F)C(=O)Nc3c2c(=O)n(C)c(=O)n3C)cc1 (stereo unspecified)	PNC inhibitor inconclusive, HPGD block 20µM, ALDH1A1 block inconclusive
Cc1csc(SCc2ccccc2C(=O)O)n1	ALDH1A1 block inconclusive
Cc1cc([N+](=O)[O-])c2[nH]c(C(=O)N/N=C/c3ccccc3C(=O)O)c(-c3ccccc3)c2c1	HPGD block inconclusive, ALDH1A1 block 1.41µM
CCn1cc(C(=O)N2CCCc3ccccc32)c2cc(OC)c(OC)cc2c1=O	PNC inhibitor inconclusive
CC(=O)NC(CC(=O)NC1CCCCCC1)c1ccccc1 (stereo unspecified)	PNC inhibitor inconclusive
CCOC(=O)NC1(C(F)(F)F)C(=O)N(Cc2ccccn2)C2=C1C(=O)CC(C)(C)C2 (stereo unspecified)	none
c1coc(C2Nc3cccc4cccc(c34)N2)c1	HPGD block inconclusive, ALDH1A1 block 25.1µM
Nc1cc(-c2ccncc2)c[nH]c1=O	PNC inhibitor inconclusive, HPGD block inconclusive, ALDH1A1 block 11.2µM
OCCSc1nc(-c2ccccc2)nc2c1CCC2	none
CC1(C)Cc2c(sc3nnn(Cc4ccccc4)c(=O)c23)CO1	HPGD block 32µM, ALDH1A1 block inconclusive
COC(=O)c1cccc(NC(=O)CCSc2ccc(Cl)cc2)c1C	none (no result: HPGD block)
COc1ccc(C2CC(c3ccccc3)=NN2S(=O)(=O)c2ccccc2)c(OC)c1 (stereo unspecified)	none
CCOC(=O)CSc1nc2c(c(-c3ccc(C)o3)c1C#N)CCCC2	HPGD block inconclusive, ALDH1A1 block inconclusive
O=C(COc1cccc(NC(=O)c2ccco2)c1)c1ccccc1	ALDH1A1 block inconclusive
CCOc1ccccc1NC(=O)CSc1nnnn1-c1ccc(C(=O)OC)cc1	PNC inhibitor inconclusive
O=C(CN(c1ccccc1)S(=O)(=O)c1ccccc1)NCCSCc1ccco1	ALDH1A1 block 10µM
O=C(COC(=O)COc1ccccc1)Nc1ccc(S(=O)(=O)N2CCOCC2)cc1	ALDH1A1 block 32µM (no result: PNC inhibitor, HPGD block)
CCCCCCCCCC(=O)O	none (no result: PNC inhibitor)
COc1ccc2c(c1)[nH]c1c(Cl)ncnc12	HPGD block inconclusive, ALDH1A1 block inconclusive
Cc1ccc(C(=O)NN(CCC(=O)NC(C)(C)C)C2=NS(=O)(=O)c3ccccc32)cc1	none
COc1ccc(CNC(=O)C2COc3ccccc3O2)cc1 (stereo unspecified)	PNC inhibitor -100, HPGD block 14µM
O=C(CSc1nnc(-c2csc3c2CCCC3)o1)Nc1ccccc1	none
COc1ccc(S(=O)(=O)N(CCc2ccccc2)CC(=O)N/N=C/c2ccc3c(c2)OCO3)cc1	HPGD block 22µM, ALDH1A1 block inconclusive
CCOc1ccc(NC(=O)CC2C(=O)N(CC)C(=S)N2CCNC(C)=O)cc1 (stereo unspecified)	none
COc1cc2c(cc1OC)C1C(C(=O)Nc3ccccc3N3CCN(C)CC3)c3ccccc3C(=O)N1CC2 (stereo unspecified)	none (no result: PNC inhibitor, HPGD block)
COC(=O)c1cn(NC(=O)Cc2c(F)cccc2Cl)c(=O)c2ccccc12	none (no result: PNC inhibitor, HPGD block)
Cc1ccc(-n2c(C)cc(C3N=C(N)Nc4nc5ccccc5n43)c2C)c(C)c1 (stereo unspecified)	ALDH1A1 block 13µM
CCOC(=O)/C(C#N)=C/c1cc2ccc(C)cc2nc1Cl	HPGD block inconclusive, ALDH1A1 block inconclusive
CCN(CC)c1ccc(/C=N/Nc2cccc(C)c2)c(O)c1	PNC inhibitor inconclusive, HPGD block 22µM, ALDH1A1 block 10µM
COCCn1cnnc1SCC(=O)Nc1cc(OC)c([N+](=O)[O-])cc1C	none (no result: PNC inhibitor, HPGD block)

Screening results (PubChem)
